Hit rate of the full screen: of about 5,500 compounds, about 2,000 (36%) were called active. Inconclusive results (about 18%) are left out. Cut-off read from the data, not from the text of the source: active = normalized growth mostly below about 0.91 (no sharp cut-off); inconclusive = no clear call, values can overlap the other calls; inactive = mostly above about 0.92. This is one part of the list.
Assay: chemical genetic growth profiling, strain panel (AID 1159580);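 note: tested at 20 µM; growth read once vehicle control cultures reached saturation at 30 °C; 1 = growth at the plate median or of vehicle wells; lower values mean less growth of the strain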
Conditions: growth OD
[1] = S. cerevisiae deletion strains, locus YGR078C, strain PAC10, stronger effect = lower value
[2] = S. cerevisiae deletion strains, locus YPL055C, strain LGE1, stronger effect = lower value
[3] = S. cerevisiae deletion strains, locus YPL241C, strain CIN2, stronger effect = lower value

Measured: normalized growth

CC12CCC(C1)C(C)(C)C2NC(=O)c1cccs1 (stereo not given)
inactive: S. cerevisiae deletion strains, locus YAL013W, strain DEP1, stronger effect = lower value 0.976 | S. cerevisiae deletion strains, locus YBR229C, strain ROT2, stronger effect = lower value 1.01 | S. cerevisiae deletion strains, locus YDL101C, strain DUN1, stronger effect = lower value 0.995 | S. cerevisiae deletion strains, locus YDL134C, strain PPH21, stronger effect = lower value 0.991 | S. cerevisiae deletion strains, locus YDR150W, strain NUM1, stronger effect = lower value 0.907 | S. cerevisiae deletion strains, locus YEL061C, strain CIN8, stronger effect = lower value 1.02 | [1] 0.98 | S. cerevisiae deletion strains, locus YHR030C, strain SLT2, stronger effect = lower value 0.848 | S. cerevisiae deletion strains, locus YHR087W, strain rtc3, stronger effect = lower value 0.983 | S. cerevisiae deletion strains, locus YJL187C, strain SWE1, stronger effect = lower value 0.992 | S. cerevisiae deletion strains, locus YJR043C, strain POL32, stronger effect = lower value 0.956 | S. cerevisiae deletion strains, locus YJR075W, strain HOC1, stronger effect = lower value 0.97 | S. cerevisiae deletion strains, locus YLR039C, strain RIC1, stronger effect = lower value 1.03 | S. cerevisiae deletion strains, locus YLR058C, strain SHM2 (second series), stronger effect = lower value 0.994 | S. cerevisiae deletion strains, locus YLR085C, strain ARP6, stronger effect = lower value 0.944 | S. cerevisiae deletion strains, locus YLR262C, strain YPT6, stronger effect = lower value 1.03 | S. cerevisiae deletion strains, locus YML094W, strain GIM5, stronger effect = lower value 0.976 | S. cerevisiae deletion strains, locus YMR219W, strain ESC1, stronger effect = lower value 0.988 | S. cerevisiae deletion strains, locus YMR263W, strain SAP30, stronger effect = lower value 0.942 | S. cerevisiae deletion strains, locus YMR307W, strain GAS1, stronger effect = lower value 0.834 | S. cerevisiae deletion strains, locus YNL153C, strain GIM3, stronger effect = lower value 1 | S. cerevisiae deletion strains, locus YNL298W, strain CLA4 (second series), stronger effect = lower value 0.983 | S. cerevisiae deletion strains, locus YNL322C, strain KRE1, stronger effect = lower value 0.987 | S. cerevisiae deletion strains, locus YNR030W, strain Alg12, stronger effect = lower value 0.995 | S. cerevisiae deletion strains, locus YOL006C, strain TOP1, stronger effect = lower value 0.924 | [2] 0.968 | [3] 0.976 | S. cerevisiae deletion strains, locus YPR135W, strain CTF4, stronger effect = lower value 0.858 | S. cerevisiae strains, strain wild type, stronger effect = lower value 0.954

CC[N+](C)(C)Cc1ccccc1Br
inactive: S. cerevisiae deletion strains, locus YAL040C, strain CLN3, stronger effect = lower value 0.99 | S. cerevisiae deletion strains, locus YCL061C, strain MRC1 (second series), stronger effect = lower value 1.01 | S. cerevisiae deletion strains, locus YDR363W, strain ESC2, stronger effect = lower value 0.991 | S. cerevisiae deletion strains, locus YER002W, strain NOP16, stronger effect = lower value 0.993 | [1] 0.99 | S. cerevisiae deletion strains, locus YNL175C, strain NOP13, stronger effect = lower value 1.01 | S. cerevisiae deletion strains, locus YNL197C, strain WHI3, stronger effect = lower value 1.01 | S. cerevisiae deletion strains, locus YNL224C, strain SQS1, stronger effect = lower value 0.983 | S. cerevisiae deletion strains, locus YOR083W, strain WHI5 (second series), stronger effect = lower value 0.974 | [2] 0.999 | [3] 1.01
